Experimental data: PubChem BioAssay (EPA / NIEHS)
Values joined by “and” are separate entries in the source; they are usually repeats but may differ in a detail not shown here. Equal entries are not always repeated. Results filed as inconclusive are left out. More than one record can exist for a structure, and the calls need not agree. Active and inactive are the calls of the source. The calls were made as follows: active = hit-call score of the fitted dose curve at least 0.9, where 1 is the maximum; inconclusive = response in the unintended direction; inactive = score below 0.9.

system: not listed separately; experiment: TOX21_p53_BLA_p4_viability: Viability Assessment in the Tox21 HCT-116 p53 Agonism Beta-lactamase Assay, Phase 4 (AID 2283597);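 also: hits lower the luminescence signal meaning cytotoxicity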
Outline: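 Luminescent ATP readout (CellTiter-Glo, 30 min, room temperature) in the same wells as the p53 bla ratio. HCT116 cells were treated for 16 h at 37C with DMSO-dissolved compounds.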

| Compound | outcome | AC50 |
| --- | --- | --- |
| CCCCCCC(=O)O | inactive |  |
| O=C1OC2(c3ccccc31)c1cc(Br)c(O)c(Br)c1Oc1c2cc(Br)c(O)c1Br | inactive |  |
| COCC(C)O (configuration not stated) | inactive |  |
| CC(C)CCCCCCOC(=O)CCCCC(=O)OCCCCCCC(C)C | inactive |  |
| CCCCCCCCOC(=O)CCCCCCCCC(=O)OCCCCCCCC | inactive |  |
| CCc1nn(C2CCCCC2)c2cc(C3(C#N)CCC(C(=O)O)CC3)ccc12 (configuration not stated) | inactive |  |
| C[C@@H]1C[C@H]2[C@@H]3CCC4=CC(=O)C=C[C@]4(C)[C@@]3(F)[C@@H](O)C[C@]2(C)[C@@]1(O)C(=O)COP(=O)(O)O | inactive |  |
| NC(=O)N1C(=O)C(C(=O)c2cc(Cl)cs2)c2cc(F)c(Cl)cc21 (configuration not stated) | inactive |  |
| Cc1ccc(S(=O)(=O)O)c(C)c1 | inactive |  |
| CN1CCN(c2ccccc2/C=C2\SCCN(c3ccc(Cl)c(Cl)c3)C2=O)CC1 | inactive |  |
| OC1CCCCC1 | inactive |  |
| NC(=O)N(O)[C@@H]1C=C[C@H](Oc2cccc(Oc3ccc(F)cc3)c2)C1 |  | 84.2 µM (active) |
| CC(=O)NC1(c2cccc(F)c2)CCN(CC[C@@]2(c3ccc(Cl)c(Cl)c3)CN(c3ccccc3)C(=O)CO2)CC1 |  | 46.2 µM (active) |
| Cc1cc(C)c(O)c(C)c1 | inactive |  |
| CCN(CC)CCNc1ccc(CNC=O)c2sc3ccc(OC)cc3c(=O)c12 | inactive |  |
| COc1ccc([N+](=O)[O-])cc1N | inactive |  |
| Cc1cc(CCN2CCN(c3nsc4ccccc34)CC2)cc2c1NC(=O)CC2(C)C |  | 74.3 µM (active) |
| CCCCCCCCCCCCCCCS(=O)(=O)Oc1ccccc1 | inactive |  |
| c1ccc2c(c1)Cc1ccccc1-2 | inactive |  |
| CC[C@H](C)[C@@H](C(=O)O)n1sc2ccccc2c1=O | inactive |  |
| CCCCCCCCCCCCCC[N+](C)(C)C |  | 52.4 µM (active) and 13.2 µM (active) and 35.4 µM (active) |
| O=C(OCCOCCOC(=O)c1ccccc1)c1ccccc1 | inactive |  |
| CC(O)CO (configuration not stated) | inactive |  |

target: Cellular tumor antigen p53 (Homo sapiens) (UniProt P04637); experiment: TOX21_p53_BLA_p5_ratio: Tox21 HCT-116 p53 Agonism Beta-lactamase Assay, Ratio, Phase 5 (AID 2283599)
Sequence (P04637 whole entry, looked up): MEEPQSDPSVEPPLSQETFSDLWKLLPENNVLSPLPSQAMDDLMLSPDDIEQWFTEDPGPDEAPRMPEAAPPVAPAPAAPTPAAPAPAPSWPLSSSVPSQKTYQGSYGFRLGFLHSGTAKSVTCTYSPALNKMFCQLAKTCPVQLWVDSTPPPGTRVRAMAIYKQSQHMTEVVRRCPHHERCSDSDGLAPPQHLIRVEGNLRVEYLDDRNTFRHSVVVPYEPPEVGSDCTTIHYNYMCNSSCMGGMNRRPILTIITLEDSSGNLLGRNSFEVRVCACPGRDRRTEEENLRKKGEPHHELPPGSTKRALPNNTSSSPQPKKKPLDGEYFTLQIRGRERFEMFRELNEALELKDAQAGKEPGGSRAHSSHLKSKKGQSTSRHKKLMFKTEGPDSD
Outline: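 HCT-116 p53-bla cells (4000/well) plated 5 h, dosed with compound (217-fold DMSO dilution) for 16 h at 37 C; CCF4-AM substrate 2 h at room temperature. Activity is the 460/530 nm emission ratio (405 nm excitation), fitted in gain-of-signal direction versus DMSO.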

| Compound | outcome | AC50 |
| --- | --- | --- |
| OCCC(F)(F)C(F)(F)C(F)(F)C(F)(F)C(F)(F)C(F)(F)F | inactive |  |
| COCC(C)O (configuration not stated) | inactive |  |
| CCCCCCCCOC(=O)CCCCCCCCC(=O)OCCCCCCCC | inactive |  |
| CCc1nn(C2CCCCC2)c2cc(C3(C#N)CCC(C(=O)O)CC3)ccc12 (configuration not stated) | inactive |  |
| C[C@@H]1C[C@H]2[C@@H]3CCC4=CC(=O)C=C[C@]4(C)[C@@]3(F)[C@@H](O)C[C@]2(C)[C@@]1(O)C(=O)COP(=O)(O)O | inactive |  |
| CC1=C(/C=C/C(C)=C/C=C/C(C)=C/C(=O)O)C(C)(C)CCC1 | inactive | 86.9 µM (active) |
| NC(=O)N1C(=O)C(C(=O)c2cc(Cl)cs2)c2cc(F)c(Cl)cc21 (configuration not stated) |  | 7.17 µM (active) |
| OCCC(F)(F)C(F)(F)C(F)(F)C(F)(F)C(F)(F)C(F)(F)C(F)(F)C(F)(F)F | inactive |  |
| Cc1ccc(S(=O)(=O)O)c(C)c1 | inactive |  |
| CN1CCN(c2ccccc2/C=C2\SCCN(c3ccc(Cl)c(Cl)c3)C2=O)CC1 |  | 86 µM (active) |
| OC1CCCCC1 | inactive |  |
| CCCCOCCO | inactive |  |
| NC(=O)N(O)[C@@H]1C=C[C@H](Oc2cccc(Oc3ccc(F)cc3)c2)C1 | inactive |  |
| CC(=O)NC1(c2cccc(F)c2)CCN(CC[C@@]2(c3ccc(Cl)c(Cl)c3)CN(c3ccccc3)C(=O)CO2)CC1 |  | 70.3 µM (active) |
| CC(O)C(=O)O (configuration not stated) | inactive |  |
| Cc1cc(C)c(O)c(C)c1 | inactive |  |
| CCN(CC)CCNc1ccc(CNC=O)c2sc3ccc(OC)cc3c(=O)c12 |  | 29 µM (active) |
| COc1ccc([N+](=O)[O-])cc1N | inactive |  |
| Cc1cc(CCN2CCN(c3nsc4ccccc34)CC2)cc2c1NC(=O)CC2(C)C | inactive |  |
| CCCCCCCCCCCCCCCS(=O)(=O)Oc1ccccc1 | inactive |  |
| c1ccc2c(c1)Cc1ccccc1-2 | inactive | 87.3 µM (active) |
| CC[C@H](C)[C@@H](C(=O)O)n1sc2ccccc2c1=O | inactive |  |
| CCCCCCCCCCCCCC[N+](C)(C)C | inactive | 31.2 µM (active) and 16.1 µM (active) |
| O=C(OCCOCCOC(=O)c1ccccc1)c1ccccc1 | inactive |  |
| CC(O)CO (configuration not stated) | inactive |  |
| CCC(C)(C)C1CCC(O)CC1 (configuration not stated) | inactive |  |
